Drawing on PubChem BioAssay AID720504 (National Center for Advancing Translational Sciences (NCATS), 2013), this text covers max response, negative = inhibition and Potency for 85 compounds.

Out of some 360,000 compounds screened, about 10,000 (2.8%) were called active. Another 4% or so got no clear call; they are omitted. Shown is part of a subset that was picked to be rich in actives. A number with no mark means an inactive call. Calls follow the shape of the dose curve; as a rule, active = well fitted inhibition curve with a large enough effect; inconclusive = small, poorly fitted or top-dose-only effect; inactive = flat fitted curve, though single readings scatter.
% is scaled to controls: 0 for no effect and ±100 for the full control effect; potency is read from the fitted curve at half-maximal effect.

The target of the assay is Serine/threonine-protein kinase PLK1 (Homo sapiens) (UniProt P53350). The assay is described as follows: qHTS for Inhibitors of PLK1-PDB (polo-like kinase 1 - polo-box domain): Primary Screen. Also: nearly all actives have a fitted effect of over 65% in size. As to max response, negative = inhibition: series mostly up to about 57 µM. The conditions noted are these: Plk1 PBD binding of FITC phosphopeptide, fluorescence polarization. (qHTS replaces the single test concentration by a dilution series.)
Serine/threonine-protein kinase PLK1 (Homo sapiens), sequence (P53350 whole entry, looked up, the tested form may be a part): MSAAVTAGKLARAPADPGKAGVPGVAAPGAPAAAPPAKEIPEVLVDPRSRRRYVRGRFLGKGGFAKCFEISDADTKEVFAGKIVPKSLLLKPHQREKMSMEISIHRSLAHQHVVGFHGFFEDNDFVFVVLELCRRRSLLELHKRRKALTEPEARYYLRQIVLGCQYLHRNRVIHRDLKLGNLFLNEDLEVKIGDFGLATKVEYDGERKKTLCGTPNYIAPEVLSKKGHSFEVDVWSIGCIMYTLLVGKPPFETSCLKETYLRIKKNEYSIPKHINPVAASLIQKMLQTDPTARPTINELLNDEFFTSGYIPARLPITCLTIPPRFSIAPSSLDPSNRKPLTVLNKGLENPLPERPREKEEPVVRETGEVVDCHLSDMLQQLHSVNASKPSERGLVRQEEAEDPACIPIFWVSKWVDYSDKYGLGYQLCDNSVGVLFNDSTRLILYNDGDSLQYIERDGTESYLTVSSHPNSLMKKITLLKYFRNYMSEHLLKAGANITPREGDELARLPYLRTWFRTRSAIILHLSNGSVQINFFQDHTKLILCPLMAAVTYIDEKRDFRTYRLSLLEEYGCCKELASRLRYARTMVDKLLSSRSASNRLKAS
For `CCNC(=O)C1(C)CCN(C(=O)c2ccccc2)C1` (stereo not given), the max response, negative = inhibition is -1.07%. On the same count and under the same terms, the value for `COC(=O)C1=C(C)N(C)C(=S)NC1c1ccccc1` (stereo not given) was -7.92%.

For `Oc1ccc2ccc3cccc[n+]3c2c1`, the Potency was 4.74 µM (active).

Take `C=Cc1ccc(C(=O)N2CCCC(CCC(=O)N3CCN(c4ccccn4)CC3)C2)cc1` (stereo not given): the Potency was 21.2 µM (active). `COC(=O)[C@@]12C[C@@H](CC(=O)NCCCCc3ccccc3)C(=O)N(Cc3ccccc3)C1=CCC(C)(C)C2`: the max response, negative = inhibition is -7.29%. As to `CC1(C(=O)NCc2ccccc2)CN(S(C)(=O)=O)CC(=O)N1CC(F)(F)F` (stereo not given), the max response, negative = inhibition was 3.31%. `O=C1OCCC1=COCCCCOC=C1CCOC1=O`: the max response, negative = inhibition is 1.79%. Still for that read-out and setting: the value for `Cc1nc(COc2cccc(Cl)c2)sc1C(=O)/C=C/N(C)C` was 6.79%.

As for `Cc1ccc(C(=O)N2CCCc3ccccc32)c(Cl)c1`, the max response, negative = inhibition is 3.98%. Same read-out and setting: to `Cc1[nH]c2ccccc2c1C(=O)C(=O)NCc1nnnn1-c1cccc(F)c1` belongs -8.15%; to `CCCNC(=O)C1(C)CCCN(C(=O)c2cccc(OC(C)=O)c2C)C1` (stereo not given), 2.94%.

On to `CC(=O)Nc1cccc(/C(C)=N/NC(=O)c2c(-c3ccccc3Cl)noc2C)c1`, for which the max response, negative = inhibition is -10.9%. On the same count and under the same terms, to `Cc1ccc(F)c(NC(=O)CCc2ccccc2)c1` belongs -9.88%. Consider `COCCNC(=S)c1ccc(OC)cc1`, for which the Potency is 26.7 µM (active). For the compound `C=CCOc1ccc(/C=C2/C(=O)ON=C2C)cc1OCC`, the Potency was 1.89 µM (active). Take `Cc1cc(C)c(-c2c(O)c3ccccc3n(C)c2=O)c(C)c1`: the max response, negative = inhibition was -5.02%. Still for that read-out and setting: to `CCOc1cc(/C=N/O)ccc1OCc1ccccc1F` belongs 5.59%; to `C[C@H](CO)N1C[C@H](C)[C@@H](CN(C)C(=O)Nc2ccc3c(c2)OCO3)Oc2c(cccc2N(C)C)C1=O`, -11.3%; to `COCOCCn1cc(CN2CCS(=O)(=O)N(Cc3ccc(-c4ccc(OC)cc4)cc3)C(CC(C)C)C2=O)nn1` (stereo not given), -17%. For `CC1CCC(NS(=O)(=O)c2ccc3c(c2)n(C)c(=O)c(=O)n3C)CC1` (stereo not given), the max response, negative = inhibition was -1.85%. On the same count and under the same terms, the value for `CCn1cc(S(=O)(=O)c2cccc(C)c2)c(=O)c2cc(F)c(N3CCN(C)CC3)cc21` was -10.2%. On the same count and under the same terms, to `COc1ccc(C(=O)Nc2ccc(F)cc2F)cc1` belongs -1.72%. On the same count and under the same terms, to `Cc1cccc(S(=O)(=O)N(C)C[C@@H]2OCc3cnnn3CCCC(=O)N([C@H](C)CO)C[C@@H]2C)c1` belongs -8.68%; to `COc1ccc(-c2c(C#N)cnc(C)c2C)c(O)c1OC`, -12.9%; to `CCNC(=O)C1(C)CCN(Cc2ccc(C(=O)OCC)o2)C1` (stereo not given), 3.81%. On to `CN(C)C(=O)N=NC(=O)N(C)C`, for which the Potency is 1.89 µM (active). Regarding `COc1cc(C2/C(=C(\O)c3ccc4c(c3)CC(C)O4)C(=O)C(=O)N2Cc2ccco2)ccc1O` (stereo not given), the max response, negative = inhibition was -6.21%. As for `Cc1ccc(N2CC(C(=O)Nc3ccc(S(=O)(=O)N4CCCC4)cc3)CC2=O)cc1C` (stereo not given), the max response, negative = inhibition is -12.9%. As to `CC(C)c1ccc2c(c1)c(SC(C)(C)C)c(CC(C)(C)C(=O)O)n2Cc1ccc(Cl)cc1`, the Potency was 16.8 µM (active). Turning to `N#Cc1c(C(F)(F)F)cc(-c2ccccc2)nc1SCC(=O)N1CCOCC1`, the max response, negative = inhibition is -6.59%. Turning to `CCOC(=O)c1c(NC(=O)CSc2cn(CC)c3ccccc23)sc2c1CCC2`, the max response, negative = inhibition was -5.08%. With `C#CCN1C(=O)C(O)(CC(=O)c2cc(OC)ccc2OC)c2ccccc21` (stereo not given), the max response, negative = inhibition was -9.34%. Same read-out and setting: the value for `CC(=O)C1=CCC(c2ccccc2)N(S(=O)(=O)c2ccc(C)cc2)C1` (stereo not given) was -15.4%.

In the case of `COc1ccc(N(CC(=O)Nc2cc(OC)ccc2OC)S(=O)(=O)c2c(C)noc2C)cc1`, the max response, negative = inhibition is 2.36%. The same measure, in the same setting: to `CC(C)(C)NS(=O)(=O)c1ccc(NC(=O)NC2CCCCC2)cc1` belongs -9.85%. As for `CCOC(=O)C1=CC[C@@H](c2ccccc2)N(S(=O)(=O)c2ccc(C)cc2)[C@H]1c1cccc(OC)c1`, the max response, negative = inhibition was -10.4%.

With `C=CCNC(=S)N1CCc2[nH]c3ccccc3c2C1`, the max response, negative = inhibition is -8.32%. The same measure, in the same setting: to `CCCC1(C(=O)OCC)NC(c2ccc(N(C)C)cc2)C2C(=O)N(c3ccc4c(c3)OCCO4)C(=O)C21` (stereo not given) belongs 0.149%. `CCOC(=O)c1cnc(SCC(=O)NCc2ccco2)nc1N`: the max response, negative = inhibition is -1.79%. Regarding `Cc1cc(C(=O)COC(=O)c2cccs2)c(C)n1-c1c(C)n(C)n(-c2ccccc2)c1=O`, the Potency was 29.9 µM (active).

For the compound `CCOC(=O)C1(CCOC)CCN(Cc2ccc(C(=O)OC)cc2)CC1`, the max response, negative = inhibition was -4.26%. For the compound `Nc1nc(SCC(=O)Nc2ccc(Cl)cc2C(F)(F)F)n[nH]1`, the max response, negative = inhibition was -8.67%. `CC(=O)N1c2ccc(S(=O)(=O)N(C)CC(=O)N(C)Cc3ccccc3)cc2CC1C` (stereo not given): the max response, negative = inhibition was 5.96%. For `O=S1(=O)CC(N2CCN(CCO)CC2)CN1Cc1cn(Cc2cccc(Cl)c2)nn1` (stereo not given), the max response, negative = inhibition was -6.24%. The same measure, in the same setting: the value for `CC1CCN(C(=O)c2ccc3c(c2)NC(=O)CN3)CC1` was 62.7%; that for `O=S(=O)(NC1CCCCC1N1CCCCC1)c1ccc(Cl)cc1` (stereo not given) was 3.73%; that for `CC(C)N(C(=O)COC(=O)c1ccccc1C(=O)N1CCN(c2ccc(F)cc2)CC1)C(C)C` was -8.86%. Regarding `COC(=O)C(NS(=O)(=O)c1ccc(F)cc1)c1ccccc1` (stereo not given), the max response, negative = inhibition is -18.8%. On to `CCc1c(C)[nH]c(=S)c(C#N)c1C`, for which the Potency is 29.9 µM (active).

For the compound `CCOC(=O)Cc1csc(NC(=O)CSc2ccc(Br)cc2)n1`, the max response, negative = inhibition was -1.13%. As to `Cc1noc(C)c1S(=O)(=O)N(C)C[C@H]1OCCCC[C@@H](C)Oc2ccc(NC(=O)CCCN(C)C)cc2C(=O)N([C@H](C)CO)C[C@@H]1C`, the max response, negative = inhibition was -12.6%.

For `O=C(NCCCCCCCCCNC(=O)C(F)(F)F)C(F)(F)F`, the max response, negative = inhibition was -1.31%. Same read-out and setting: to `COCCNC(=O)CSc1nc(N)c(NC(=O)c2ccco2)c(=O)[nH]1` belongs -1.47%; to `CCc1cccc(C)c1NC(=O)COC(=O)CNC(=O)c1cccs1`, -0.37%. In the case of `CC(=O)N1CCN(Cc2cc(=O)oc3cc(C)ccc23)CC1`, the max response, negative = inhibition was -2.03%. The same measure, in the same setting: to `Cc1sc2ccccc2c1CNC[C@H]1O[C@@H](n2ccc(=O)[nH]c2=O)[C@H](O)[C@@H]1O` belongs 2.69%. For `Cc1csc(NC(=O)c2ccc(-c3ccc(Cl)cc3Cl)o2)n1`, the max response, negative = inhibition was -15%. `COc1ccccc1Cc1c(-c2ccc(Cl)cc2)nc2c3ccccc3ccn12`: the max response, negative = inhibition is -5.7%. Regarding `O=C(CNC(=O)c1ccccc1)Oc1ccc([N+](=O)[O-])cc1`, the Potency was 5.32 µM (active).

As to `Cc1cc(C)nc(S/C=C/C(=O)c2ccccc2)n1`, the Potency is 2.99 µM (active).

For `O=[N+]([O-])c1cc(Cl)cc(/C=N/NC(=S)Nc2cc(S(=O)(=O)N3CCOCC3)ccc2Cl)c1O`, the Potency is 10.6 µM (active).

With `OCCNc1nc(Nc2ccc(Cl)c(Cl)c2)nc2ccccc12`, the max response, negative = inhibition was -0.568%. Same read-out and setting: the value for `Cc1ccc(Cl)c(OCC(=O)N(C)CC(=O)Nc2ccc(N3CCOCC3)cc2)c1` was -2.7%; that for `CC(=O)Nc1cc(-c2ccc(N3CCN(C)CC3)cc2)cn2c(-c3ccc(F)cc3)cnc12` was 1.71%; that for `CCn1cc(C(=O)NCC2COc3ccccc3O2)c2cc(OC)c(OC)cc2c1=O` (stereo not given) was -0.135%. Same read-out and setting: the value for `CCOc1ccc(CCN2C(=S)N([C@@H](CC(C)C)CN3CCC[C@@H]3CN3C(=S)NC[C@@H]3Cc3ccc(O)cc3)C[C@@H]2Cc2ccc(O)cc2)cc1` was 5.13%; that for `COc1ccnc2c1c(=O)n(Cc1cccc(F)c1)c(=O)n2C` was -8.75%. Consider `CC(=O)Nc1ccc2c3c(ccc([N+](=O)[O-])c13)CC2`, for which the max response, negative = inhibition was -1.77%. For the compound `CCn1cc(CCC(=O)NCc2ccc(F)cc2)c2ccccc21`, the Potency is 23.8 µM (active).

With `O=S(=O)(NC(=S)Nc1ccccc1)c1ccc(F)cc1`, the Potency is 23.8 µM (active). With `COc1cccc(CNc2nc(NCc3ccccc3OC)nc3ccsc23)c1`, the max response, negative = inhibition was 5.58%. In the case of `Cc1[nH]c2ccccc2c1C(=O)CN1CC(C)CC(C)C1` (stereo not given), the max response, negative = inhibition is -9.93%.

Regarding `CCN(CCN(C)C)C(=O)c1ccc2nc(C)c(N(C)C(=O)CCc3ccccc3)n2c1`, the max response, negative = inhibition is 2.39%. As to `Cc1ccc(-c2c(N)nc3ncccn23)cc1`, the max response, negative = inhibition was 2.55%. For the compound `O=C(O)CC/C(=C\c1cc2c(cc1Br)OCO2)c1nc2ccccc2s1`, the Potency is 23.8 µM (active). As for `CC(C)(C)NC(=O)C(CCc1ccccc1)n1c(=O)c(-c2ccccc2)nc2ccccc21` (stereo not given), the max response, negative = inhibition was -22.7%.

As for `CCOc1cc(C(=S)N2CCOCC2)ccc1O`, the Potency is 7.52 µM (active). For `CCOC(=O)C1CCN(C(=O)c2ccc3c(=O)n4nc(Nc5ccccc5CC)sc4nc3c2)CC1`, the max response, negative = inhibition is -1.87%. With `CCC(C)CN1C(=O)CSCC1(C)C(=O)NCc1ccccc1` (stereo not given), the max response, negative = inhibition is -12.2%. Same read-out and setting: the value for `CCCCCNC(=O)C(c1ccc(OC)cc1)n1c(=O)c(-c2ccccc2)nc2ccccc21` (stereo not given) was -10.5%. In the case of `CCOC(=O)N1CCN(C(=O)C(=O)Nc2sc3c(c2C#N)CC(C)(C)OC3)CC1`, the max response, negative = inhibition was -23.2%. Turning to `Cc1onc(-c2ccccc2)c1-c1nnc(COC(=O)c2ccc(N(C)C)cc2)o1`, the max response, negative = inhibition was 5.92%. For `CCOC(=O)C1CCN(CC(=O)Nc2ccc(OC)c(S(=O)(=O)N3CCCCC3)c2)CC1`, the max response, negative = inhibition is 3.48%. Regarding `CCn1c(Cc2ccccc2)nnc1SCc1nc2ccccc2c(=O)[nH]1`, the max response, negative = inhibition is -5.5%. Still for that read-out and setting: the value for `O=C(NCCO)c1cccc(-c2cccc3nccn23)c1` was -13.3%.
